In experiment [1] the target is Fibroblast growth factor receptor 4 (Homo sapiens) (UniProt P22455). The conditions noted are these: at 1 µM.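 Also: reported figure is the averaged percent inhibition of FGFR4, from the GSK PKIS kinase screening panel.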
In experiment [2] the target is Tyrosine-protein kinase Fgr (Homo sapiens) (UniProt P09769). The conditions noted are these: at 0.1 µM.
The target is the same in experiment [3]. The conditions noted are these: at 1 µM.
The target in experiment [4] is Vascular endothelial growth factor receptor 1 (Homo sapiens) (UniProt P17948). The following applies: at 0.1 µM.
Chain of Vascular endothelial growth factor receptor 1 (Homo sapiens) (P17948 whole entry): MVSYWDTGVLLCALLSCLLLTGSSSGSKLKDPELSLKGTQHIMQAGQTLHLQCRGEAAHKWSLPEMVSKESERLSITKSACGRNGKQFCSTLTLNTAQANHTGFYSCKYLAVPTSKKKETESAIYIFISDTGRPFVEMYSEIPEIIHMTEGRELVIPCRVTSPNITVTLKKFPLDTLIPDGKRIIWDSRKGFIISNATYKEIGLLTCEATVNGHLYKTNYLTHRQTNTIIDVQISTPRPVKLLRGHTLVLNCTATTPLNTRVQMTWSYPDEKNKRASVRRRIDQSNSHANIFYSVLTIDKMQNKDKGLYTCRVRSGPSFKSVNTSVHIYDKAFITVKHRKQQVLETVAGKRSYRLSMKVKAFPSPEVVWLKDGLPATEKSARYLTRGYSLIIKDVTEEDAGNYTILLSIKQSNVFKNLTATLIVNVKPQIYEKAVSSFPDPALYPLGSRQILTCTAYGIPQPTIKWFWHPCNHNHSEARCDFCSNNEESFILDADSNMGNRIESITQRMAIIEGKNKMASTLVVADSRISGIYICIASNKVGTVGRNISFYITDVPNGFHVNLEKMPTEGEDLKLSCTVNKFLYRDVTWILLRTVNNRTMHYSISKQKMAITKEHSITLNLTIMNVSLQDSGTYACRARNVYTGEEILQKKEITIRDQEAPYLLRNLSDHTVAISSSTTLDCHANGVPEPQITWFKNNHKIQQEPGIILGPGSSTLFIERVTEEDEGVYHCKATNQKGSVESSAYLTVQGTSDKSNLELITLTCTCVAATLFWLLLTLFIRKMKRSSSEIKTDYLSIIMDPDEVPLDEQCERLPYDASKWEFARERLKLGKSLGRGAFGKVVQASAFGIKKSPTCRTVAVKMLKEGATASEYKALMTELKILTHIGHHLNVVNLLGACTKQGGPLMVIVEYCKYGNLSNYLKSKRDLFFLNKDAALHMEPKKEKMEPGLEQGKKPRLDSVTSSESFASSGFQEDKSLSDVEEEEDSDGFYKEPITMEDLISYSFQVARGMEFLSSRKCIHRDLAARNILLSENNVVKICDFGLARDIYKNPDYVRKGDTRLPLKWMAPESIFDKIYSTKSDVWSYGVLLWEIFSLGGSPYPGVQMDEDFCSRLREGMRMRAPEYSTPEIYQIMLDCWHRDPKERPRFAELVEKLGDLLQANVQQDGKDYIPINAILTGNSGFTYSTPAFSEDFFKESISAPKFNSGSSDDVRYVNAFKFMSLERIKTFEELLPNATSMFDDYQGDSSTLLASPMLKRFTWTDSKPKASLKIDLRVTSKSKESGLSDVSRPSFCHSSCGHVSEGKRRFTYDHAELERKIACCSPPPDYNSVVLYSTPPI
The target is the same in experiment [5]. The following applies: at 1 µM.
For experiment [6], the target named is Receptor-type tyrosine-protein kinase FLT3 (Homo sapiens) (UniProt P36888). The conditions noted are these: at 0.1 µM.
For experiment [7] the target is unchanged. The following applies: at 1 µM.
For experiment [8], the system named is T1, Receptor-type tyrosine-protein kinase FLT3 (Homo sapiens), P36888 [D835Y].
T1 sequence (whole entry): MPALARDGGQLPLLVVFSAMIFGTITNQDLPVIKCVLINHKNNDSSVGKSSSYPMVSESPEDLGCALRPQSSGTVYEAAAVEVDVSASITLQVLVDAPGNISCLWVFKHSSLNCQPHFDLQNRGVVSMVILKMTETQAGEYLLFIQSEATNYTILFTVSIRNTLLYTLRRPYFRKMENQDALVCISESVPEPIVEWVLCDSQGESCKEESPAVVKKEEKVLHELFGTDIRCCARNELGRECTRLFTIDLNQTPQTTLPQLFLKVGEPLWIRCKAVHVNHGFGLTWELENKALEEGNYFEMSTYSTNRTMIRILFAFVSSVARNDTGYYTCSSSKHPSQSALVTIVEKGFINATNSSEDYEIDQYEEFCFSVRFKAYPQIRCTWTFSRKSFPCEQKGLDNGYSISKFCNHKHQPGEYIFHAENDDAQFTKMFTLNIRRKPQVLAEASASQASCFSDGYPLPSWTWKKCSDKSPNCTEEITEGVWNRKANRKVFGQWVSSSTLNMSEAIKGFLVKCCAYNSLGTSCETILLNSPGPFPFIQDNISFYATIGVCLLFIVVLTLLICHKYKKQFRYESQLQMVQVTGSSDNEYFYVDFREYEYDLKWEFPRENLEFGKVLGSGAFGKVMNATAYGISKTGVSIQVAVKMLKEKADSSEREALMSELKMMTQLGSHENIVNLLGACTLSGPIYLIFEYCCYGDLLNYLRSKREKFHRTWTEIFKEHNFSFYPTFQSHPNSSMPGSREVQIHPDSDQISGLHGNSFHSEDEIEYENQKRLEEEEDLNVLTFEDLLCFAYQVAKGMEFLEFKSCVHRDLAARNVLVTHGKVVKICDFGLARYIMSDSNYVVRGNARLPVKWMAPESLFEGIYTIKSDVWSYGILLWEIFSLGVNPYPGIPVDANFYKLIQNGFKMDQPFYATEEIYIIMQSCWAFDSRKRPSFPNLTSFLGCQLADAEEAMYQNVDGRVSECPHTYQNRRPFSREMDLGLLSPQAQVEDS
The conditions noted are these: at 0.1 µM.

The target in experiment [9] is Non-receptor tyrosine-protein kinase TYK2 (Homo sapiens) (UniProt P29597). The following applies: at 1 µM.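 Also: values are mean percent inhibition of TYK2 kinase.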
Chain of Non-receptor tyrosine-protein kinase TYK2 (Homo sapiens) (P29597 whole entry): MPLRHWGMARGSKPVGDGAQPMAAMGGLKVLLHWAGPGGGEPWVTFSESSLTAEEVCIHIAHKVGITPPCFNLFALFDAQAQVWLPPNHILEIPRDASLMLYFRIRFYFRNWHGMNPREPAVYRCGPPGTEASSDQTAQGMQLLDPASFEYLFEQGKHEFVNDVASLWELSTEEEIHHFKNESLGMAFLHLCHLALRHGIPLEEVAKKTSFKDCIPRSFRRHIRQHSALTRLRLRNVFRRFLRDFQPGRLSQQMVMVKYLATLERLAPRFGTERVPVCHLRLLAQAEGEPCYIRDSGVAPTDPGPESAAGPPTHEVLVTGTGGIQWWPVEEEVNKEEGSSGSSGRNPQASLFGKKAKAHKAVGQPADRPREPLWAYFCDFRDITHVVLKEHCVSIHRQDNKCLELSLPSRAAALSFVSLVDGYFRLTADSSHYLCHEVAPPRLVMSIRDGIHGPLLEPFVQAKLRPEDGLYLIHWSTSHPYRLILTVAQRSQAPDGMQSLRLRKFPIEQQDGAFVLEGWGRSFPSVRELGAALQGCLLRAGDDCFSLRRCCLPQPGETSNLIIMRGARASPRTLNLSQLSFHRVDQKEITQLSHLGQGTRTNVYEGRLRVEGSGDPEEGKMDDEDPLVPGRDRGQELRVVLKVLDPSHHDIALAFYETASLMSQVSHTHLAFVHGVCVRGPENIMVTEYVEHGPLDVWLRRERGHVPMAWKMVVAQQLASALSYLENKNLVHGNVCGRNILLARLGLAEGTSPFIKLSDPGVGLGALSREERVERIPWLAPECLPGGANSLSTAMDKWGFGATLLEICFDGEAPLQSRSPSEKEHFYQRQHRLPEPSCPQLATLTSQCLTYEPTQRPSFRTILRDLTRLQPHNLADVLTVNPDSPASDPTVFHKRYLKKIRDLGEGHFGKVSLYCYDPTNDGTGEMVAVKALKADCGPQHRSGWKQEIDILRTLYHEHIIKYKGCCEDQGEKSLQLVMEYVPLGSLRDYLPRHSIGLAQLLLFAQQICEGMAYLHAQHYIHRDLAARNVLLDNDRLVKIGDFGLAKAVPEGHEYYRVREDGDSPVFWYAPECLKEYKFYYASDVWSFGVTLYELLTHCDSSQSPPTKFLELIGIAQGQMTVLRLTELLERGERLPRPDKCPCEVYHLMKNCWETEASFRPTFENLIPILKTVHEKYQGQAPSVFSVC
The target of experiment [10] is T2, Tyrosine-protein kinase receptor TYRO3 (Homo sapiens) (UniProt Q06418).
T2 sequence (whole entry): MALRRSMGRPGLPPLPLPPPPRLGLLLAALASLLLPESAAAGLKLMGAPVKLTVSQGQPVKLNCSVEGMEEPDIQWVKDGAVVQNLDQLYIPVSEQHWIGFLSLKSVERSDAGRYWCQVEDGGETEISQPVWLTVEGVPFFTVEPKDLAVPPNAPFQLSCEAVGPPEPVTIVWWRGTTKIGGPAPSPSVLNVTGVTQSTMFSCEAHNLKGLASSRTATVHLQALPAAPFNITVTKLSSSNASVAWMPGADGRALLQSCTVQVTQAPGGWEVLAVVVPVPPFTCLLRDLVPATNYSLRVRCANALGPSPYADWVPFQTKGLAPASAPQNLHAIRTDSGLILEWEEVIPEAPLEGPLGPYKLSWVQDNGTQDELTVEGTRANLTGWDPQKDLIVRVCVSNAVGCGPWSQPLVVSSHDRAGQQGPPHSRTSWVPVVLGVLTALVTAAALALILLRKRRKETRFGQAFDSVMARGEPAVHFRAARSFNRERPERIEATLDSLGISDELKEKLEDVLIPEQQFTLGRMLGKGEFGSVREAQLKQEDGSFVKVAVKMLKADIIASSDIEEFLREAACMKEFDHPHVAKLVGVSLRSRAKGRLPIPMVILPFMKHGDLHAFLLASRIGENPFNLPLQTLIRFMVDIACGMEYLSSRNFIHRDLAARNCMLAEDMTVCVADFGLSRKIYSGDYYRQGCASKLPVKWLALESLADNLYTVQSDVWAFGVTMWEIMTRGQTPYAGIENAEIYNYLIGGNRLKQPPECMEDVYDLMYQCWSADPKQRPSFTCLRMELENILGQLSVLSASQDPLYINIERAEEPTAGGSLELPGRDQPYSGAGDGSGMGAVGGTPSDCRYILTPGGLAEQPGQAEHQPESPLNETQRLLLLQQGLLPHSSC
The following applies: at 0.1 µM.

Experiment [11] deals with T2, Tyrosine-protein kinase receptor TYRO3 (Homo sapiens). The conditions noted are these: at 1 µM.
For experiment [12], the target named is Tyrosine-protein kinase Yes (Homo sapiens) (UniProt P07947). The conditions noted are these: at 0.1 µM.
Chain of Tyrosine-protein kinase Yes (Homo sapiens) (P07947 2-543 limits assumed): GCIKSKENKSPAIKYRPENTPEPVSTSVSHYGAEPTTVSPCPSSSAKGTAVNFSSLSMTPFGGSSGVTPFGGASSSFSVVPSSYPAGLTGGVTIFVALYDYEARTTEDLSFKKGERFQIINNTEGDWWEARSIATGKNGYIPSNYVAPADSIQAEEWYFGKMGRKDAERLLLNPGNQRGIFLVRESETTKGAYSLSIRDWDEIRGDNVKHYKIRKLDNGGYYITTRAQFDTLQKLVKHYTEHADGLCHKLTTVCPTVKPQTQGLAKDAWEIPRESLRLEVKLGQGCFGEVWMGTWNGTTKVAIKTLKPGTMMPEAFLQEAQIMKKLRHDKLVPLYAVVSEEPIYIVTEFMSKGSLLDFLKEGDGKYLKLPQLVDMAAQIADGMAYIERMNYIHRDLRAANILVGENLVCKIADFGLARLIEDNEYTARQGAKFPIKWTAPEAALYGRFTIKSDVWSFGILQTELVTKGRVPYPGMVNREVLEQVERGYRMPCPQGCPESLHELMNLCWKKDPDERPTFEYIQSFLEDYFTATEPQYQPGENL
Experiment [13] shares this target. The conditions noted are these: at 1 µM.
Experiment [14] concerns the target T3, Tyrosine-protein kinase ZAP-70 (Homo sapiens) (UniProt P43403).
T3 sequence (whole entry): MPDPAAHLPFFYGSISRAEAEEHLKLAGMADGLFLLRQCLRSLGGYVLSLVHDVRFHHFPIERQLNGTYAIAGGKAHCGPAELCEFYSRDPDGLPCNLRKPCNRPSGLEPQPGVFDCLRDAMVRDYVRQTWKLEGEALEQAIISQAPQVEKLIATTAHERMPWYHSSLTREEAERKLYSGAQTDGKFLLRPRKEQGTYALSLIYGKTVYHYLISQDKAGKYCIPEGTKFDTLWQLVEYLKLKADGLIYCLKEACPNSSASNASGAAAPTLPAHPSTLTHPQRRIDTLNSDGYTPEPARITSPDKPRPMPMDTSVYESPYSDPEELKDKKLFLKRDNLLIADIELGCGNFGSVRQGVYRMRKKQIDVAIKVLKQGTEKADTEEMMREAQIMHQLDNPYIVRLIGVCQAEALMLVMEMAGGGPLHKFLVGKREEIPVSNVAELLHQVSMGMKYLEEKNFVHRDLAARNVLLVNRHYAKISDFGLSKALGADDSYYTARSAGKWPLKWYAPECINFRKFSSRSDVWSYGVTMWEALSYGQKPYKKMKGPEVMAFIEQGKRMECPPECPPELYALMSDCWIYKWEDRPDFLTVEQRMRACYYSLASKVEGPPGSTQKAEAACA
The following applies: at 0.1 µM.

The target of experiment [15] is T3, Tyrosine-protein kinase ZAP-70 (Homo sapiens). The following applies: at 1 µM.
Experiment [16] addresses Serine/threonine-protein kinase B-raf (Homo sapiens) (UniProt P15056). The conditions noted are these: at 0.1 µM.
Experiment [17] has the same target. The following applies: at 1 µM.
For experiment [18], the system named is Serine/threonine-protein kinase B-raf (Homo sapiens), P15056 [V600E]. The following applies: at 0.1 µM.
The test system is the same in experiment [19]. The following applies: at 1 µM.
Experiment [20] has as its target RAF proto-oncogene serine/threonine-protein kinase (Homo sapiens) (UniProt P04049). The conditions noted are these: at 0.1 µM.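 Also: values are mean CRAF kinase inhibition from profiling of the GSK Published Kinase Inhibitor Set.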

SMILES strings stand for the structures.

Chain of Fibroblast growth factor receptor 4 (Homo sapiens) (P22455 22-802 limits assumed): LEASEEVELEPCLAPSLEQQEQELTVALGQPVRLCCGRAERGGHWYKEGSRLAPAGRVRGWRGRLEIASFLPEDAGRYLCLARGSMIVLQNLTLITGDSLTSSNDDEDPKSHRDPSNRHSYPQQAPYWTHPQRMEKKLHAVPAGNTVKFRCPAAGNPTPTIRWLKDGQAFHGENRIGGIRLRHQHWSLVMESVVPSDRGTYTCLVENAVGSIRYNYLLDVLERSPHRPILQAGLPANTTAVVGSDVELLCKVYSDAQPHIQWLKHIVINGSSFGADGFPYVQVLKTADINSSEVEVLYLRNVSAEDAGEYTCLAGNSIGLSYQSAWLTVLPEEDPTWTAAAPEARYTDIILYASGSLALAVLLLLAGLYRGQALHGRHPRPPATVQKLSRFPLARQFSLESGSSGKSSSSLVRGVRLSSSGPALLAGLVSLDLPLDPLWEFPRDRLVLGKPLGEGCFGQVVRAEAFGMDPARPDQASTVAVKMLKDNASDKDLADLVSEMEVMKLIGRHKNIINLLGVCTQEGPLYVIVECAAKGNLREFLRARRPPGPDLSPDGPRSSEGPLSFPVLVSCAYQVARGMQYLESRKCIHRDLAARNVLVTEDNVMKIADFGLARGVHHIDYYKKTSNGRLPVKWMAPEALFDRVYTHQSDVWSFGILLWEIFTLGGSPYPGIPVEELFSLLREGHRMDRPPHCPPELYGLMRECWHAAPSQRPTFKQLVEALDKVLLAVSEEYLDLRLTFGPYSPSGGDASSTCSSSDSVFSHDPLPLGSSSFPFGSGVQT
Chain of Tyrosine-protein kinase Fgr (Homo sapiens) (P09769 2-529 limits assumed): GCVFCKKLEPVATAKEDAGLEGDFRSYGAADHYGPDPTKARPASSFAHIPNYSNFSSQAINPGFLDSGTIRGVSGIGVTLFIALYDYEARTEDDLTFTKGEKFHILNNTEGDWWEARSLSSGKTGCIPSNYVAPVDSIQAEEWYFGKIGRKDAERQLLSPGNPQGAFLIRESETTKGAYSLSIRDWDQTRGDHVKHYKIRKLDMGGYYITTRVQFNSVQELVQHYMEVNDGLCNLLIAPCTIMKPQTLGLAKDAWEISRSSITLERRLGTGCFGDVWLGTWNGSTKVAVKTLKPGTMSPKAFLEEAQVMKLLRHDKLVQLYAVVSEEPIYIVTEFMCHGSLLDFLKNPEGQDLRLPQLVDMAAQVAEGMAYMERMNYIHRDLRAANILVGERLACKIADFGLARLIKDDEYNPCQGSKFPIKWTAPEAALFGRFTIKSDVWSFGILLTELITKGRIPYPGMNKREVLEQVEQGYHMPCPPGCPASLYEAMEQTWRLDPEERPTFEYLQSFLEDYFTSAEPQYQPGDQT
Chain of RAF proto-oncogene serine/threonine-protein kinase (Homo sapiens) (P04049 whole entry): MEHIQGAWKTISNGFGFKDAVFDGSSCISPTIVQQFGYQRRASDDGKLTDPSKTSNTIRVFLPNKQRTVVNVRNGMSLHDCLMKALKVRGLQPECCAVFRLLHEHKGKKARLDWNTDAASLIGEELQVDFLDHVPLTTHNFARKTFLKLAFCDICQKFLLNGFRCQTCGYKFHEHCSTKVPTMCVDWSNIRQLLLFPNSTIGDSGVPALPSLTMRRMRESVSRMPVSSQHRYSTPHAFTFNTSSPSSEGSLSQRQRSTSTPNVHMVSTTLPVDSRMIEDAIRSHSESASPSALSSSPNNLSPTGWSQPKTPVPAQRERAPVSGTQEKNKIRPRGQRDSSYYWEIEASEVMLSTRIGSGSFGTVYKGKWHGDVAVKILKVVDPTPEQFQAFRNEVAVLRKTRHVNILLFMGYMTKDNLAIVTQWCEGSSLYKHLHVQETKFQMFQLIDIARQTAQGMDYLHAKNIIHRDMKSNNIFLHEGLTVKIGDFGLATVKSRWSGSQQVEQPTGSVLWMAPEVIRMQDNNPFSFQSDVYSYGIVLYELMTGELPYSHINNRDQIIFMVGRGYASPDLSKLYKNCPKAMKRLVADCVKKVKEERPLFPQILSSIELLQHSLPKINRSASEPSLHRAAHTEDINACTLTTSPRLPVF

One may read the inhibition as the drop in the measured response relative to a control, in per cent. Turning to `NS(=O)(=O)c1ccc(Nc2ncc(-c3ccccc3)o2)cc1`, the inhibition worked out at 1.97% in experiment [1]; 2.45% in [2]; 10.1% in experiment [3]; 4.95% in experiment [4]; 13.1% in [5]; 35.3% in [6]. The inhibition amounted to 78.8% in [7]; 8.41% in experiment [8]; 2.33% in experiment [9]; 3.59% in experiment [10]; 4.49% in [11]; 3.4% in experiment [12]. For the same compound, the inhibition in experiment [13] is 7.73%; in [14], 2.88%; in experiment [15] it was 2.94%; in experiment [16], 5.82%; in [17] it was 8.2%; in experiment [18], 6.65%. For the same compound, the inhibition in [19] is 6.08%; in [20] it was -0.15%.

Take `CN1CCC(n2cnc(-c3ccc(F)cc3)c2-c2ccnc(Nc3ccccc3)n2)CC1`: the inhibition came to 1.8% in experiment [1]; 11.5% in [2]; 33.7% in experiment [3]; 0.12% in experiment [4]; 3.33% in experiment [5]; 0.8% in experiment [6]. Besides, the inhibition in experiment [7] is 1.93%; in [8], -1.9%; in experiment [9] it was 0.82%; in experiment [10] it was 2.41%; in [11], 2.25%; in experiment [12] it was 8.83%. Also, the inhibition in experiment [13] was determined as 42.3%; in experiment [14] it was 1.81%; in [16], 3.78%; in [17], 4.47%; in experiment [18], 3.27%; in experiment [19], 6.57%. For the same compound, the inhibition in [20] is -3.04%.

For `Cc1cccc(Nc2ncc(-c3ccccc3)o2)c1`, the inhibition in [1] was 1.36%; in [2], 2.72%; in experiment [3], 9.59%; in [4], 1.05%; in experiment [5] it was 11%; in experiment [6] it was 39.8%. The inhibition in experiment [7] was 81%; in [8], -4.74%; in experiment [9], -4.11%; in experiment [10] it was 1.56%; in experiment [11] it was 4.61%; in experiment [12], 0.94%. Moreover, the inhibition in experiment [13] was 11.3%; in experiment [14] it was 1.66%; in experiment [15], 1.24%; in experiment [16], 2.32%; in experiment [17], 6.08%; in experiment [18] it was 3.58%. Further, the inhibition in [19] stood at 3.05%; in experiment [20] it was 0.64%.

Regarding `COC(=O)Nc1nc2ccc(Oc3ccc(NC(=O)Nc4cccc(Cl)c4)cc3)cc2[nH]1`, the inhibition in [1] is -0.03%; in experiment [2] it was 2.28%; in [3], 4.23%; in experiment [4], 28.6%; in experiment [5], 56.8%; in experiment [6] it was 21.1%. Moreover, the inhibition in experiment [7] is 57.2%; in experiment [8] it was -4.92%; in experiment [9], -0.96%; in [10], 3.45%; in experiment [11], 11%; in [12], 0.67%. Moreover, the inhibition in experiment [13] was found to be 2.42%; in [14], 0.78%; in experiment [15], 2.42%; in [16], 6.07%; in experiment [17], 17.1%; in experiment [18] it was 6.79%. The inhibition in experiment [19] is 15.1%; in experiment [20], -4.01%.

Take `CCNC(=O)O[C@H]1CN[C@H](C#Cc2cc3ncnc(Nc4ccc(OCc5cccc(F)c5)c(Cl)c4)c3s2)C1`: the inhibition was -0.06% in experiment [1]; 1.28% in experiment [2]; 1.88% in experiment [3]; 2.51% in experiment [4]; 1.26% in [5]; 2.06% in experiment [6]. Also, the inhibition was 2.34% in experiment [7]; 3.08% in [8]; -3.06% in experiment [9]; 2.91% in experiment [10]; 1.4% in [11]; 1.68% in [12]. For the same compound, the inhibition in [13] is -0.6%; in experiment [14], -3.39%; in experiment [15], -3.28%; in experiment [16], 4.28%; in experiment [17] it was 4.49%; in [18] it was 2.44%. The inhibition in experiment [19] was 2.23%; in experiment [20] it was -0.64%.

In the case of `CS(=O)(=O)CCNCc1ccc(-c2ccc3ncnc(Nc4ccc(OCc5ccccc5)c(C(F)(F)F)c4)c3c2)o1`, the inhibition in experiment [1] was found to be 2.14%; in [2], 1.98%; in experiment [3] it was 4.93%; in experiment [4] it was 1.28%; in [5] it was 0.39%; in experiment [6], 3.55%. Further, the inhibition in experiment [7] was 2.04%; in [8] it was -8.47%; in [9] it was -3.76%; in experiment [10], 5.89%; in experiment [11] it was 6.25%; in [12] it was 2.85%. Besides, the inhibition in experiment [13] was found to be 7.92%; in [14], 0.47%; in [15], 2.41%; in [16] it was 5.9%; in experiment [17], 4.19%; in experiment [18], 3.97%. The inhibition in experiment [19] amounted to 3%; in experiment [20], 1.81%.

In the case of `c1ccc(-c2nc3n(c2-c2ccc4c(c2)OCO4)CCC3)nc1`, the inhibition in experiment [1] was 1.32%; in [2], -0.63%; in experiment [3] it was 0.17%; in experiment [4], 1.18%; in [5], 0.86%; in experiment [6] it was 1.13%. For the same compound, the inhibition in experiment [7] is 0.36%; in experiment [8] it was -1.36%; in experiment [9], -1.07%; in [10] it was 0.75%; in [11], 1.8%; in [12], 1.3%. For the same compound, the inhibition in experiment [13] was determined as 3.94%; in experiment [14], 4.17%; in [15], 1.94%; in experiment [16], 2.61%; in experiment [17], 2.48%; in experiment [18], 2.01%. The inhibition in experiment [19] was 3.56%; in [20], -0.19%.

For the origin of these results see ChEMBL document CHEMBL1961873, “Compounds: GSK PKIS; Assays: Nanosyn kinase panel” (2012).
